Rows were chosen to be rich in hits. Some 12% of all compounds tested hit in one or more screens of this group.
Cl transport mod: modulates chloride dependent transport by human KCC2 | Q9H2X9 | KCC2 cells, thallium flux FluoZin-2 fluorescence | B-score of Tl+ flux slope (higher = more flux/activation; lower = inhibition) at 10 µM | hit rate 2.2% among 190,000;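 active means thallium flux slope and its plate-corrected score both differing from the plate sample mean at a set confidence after two filtering rounds, in either direction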;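 further: slope of fluorescence scaled to starting intensity during 10 to 20 s after thallium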
INS promoter inh: TRM-6 insulin promoter activity inhibition; hit rate 0.9% among 130,000; inhibition, % at 2 µM; TRM-6 cells (human fetal islet line), insulin promoter-eGFP reporter, imaging; reporter expression induced with tamoxifen; AID 1273;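 active means inhibition above the mean plus 3 SD, with well images judged a real hit on visual review, cut at about 60% in these data, passing the limit was not always enough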
Ins promoter up: MIN6 insulin promoter up-regulation; AID 1625; hit rate 0.3% among 190,000; z-score at 5 µM; MIN6 insulin promoter-GFP reporter, high-content imaging; hits give high values;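 active means z-score above 3 at 5 µM with at least 500 cells counted in the well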
Lmaj promast: Leishmania major promastigote growth inhibition; Leishmania major promastigotes, resazurin fluorescence viability; inhibition, % at 10 µM; hit rate 9% among 200,000; AID 1063; in the data active means inhibition above about 50%;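 further: promastigotes grown with compound for 44 hours at 28 °C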
ROMK primary: human ROMK K+ channel modulation, primary screen; P48048; Tet-inducible ROMK, thallium flux fluorescence; actives lie on both sides; B-score at 10 µM; hit rate 2% among 130,000; AID 1918;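 active means signal ratio slope over the read window, or its plate-corrected B-score, at least 3 SD from the plate mean, either direction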;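 further: B-score of the F/F0 ratio slope over 7 to 12 s after thallium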
WT yeast gro inh: growth inhibition of WT yeast, mitochondrial fusion screen. mitochondrial fusion phenotypic screen, WT strain. inhibition, % at 10 µM. hit rate 2.1% among 190,000; in the data active means inhibition above about 58%; tested in S. cerevisiae
Active calls of the source: *; nt = not tested or not shown.

SMILES	Cl transport mod	INS promoter inh	Ins promoter up	Lmaj promast	ROMK primary	WT yeast gro inh
O=C(Oc1ccc2ccccc2c1Br)N1CCCCCC1	-1.14	0.0	-0.17	0.1	nt	70.5*
COc1ccc(F)cc1C(=O)C1CCCN(Cc2c[nH]c3ccccc23)C1 (stereo not given)	0.0195	13.0	nt	42.5	-0.804	15.0
COc1ccc(CSc2nnc3n(C)c(=O)c4c5c(sc4n23)CCCC5)cc1	nt	nt	0.05	nt	0.518	nt
Cc1cc(C(=O)CSc2nnc(-c3ccc(Cl)cc3)n2CC2CCCO2)c(C)n1C (stereo not given)	nt	-46.7	0.94	-1.5	-0.0143	67.5*
Cc1ccccc1Nc1nc(N)nc(CSCC(=O)Nc2cccc(Br)c2)n1	-2.88	7.4	0.7	81.2*	nt	-12.1
CCN(CC)P(=O)(Nc1ccc(C)cc1Br)c1ccc(N(C)C)cc1NC(=O)c1ccco1 (stereo not given)	0.00261	-21.4	-0.56	64.9*	nt	60.2*
COCCNCCCOc1ccc(C(C)(C)c2ccccc2)cc1	-0.117	-21.6	1.05	98.6*	0.00252	2.7
COc1ccc(-c2nc3ncccn3c2Nc2ccc3c(c2)OCCO3)cc1	nt	69.0*	0.51	5.1	-0.496	-3.1
C/C=C(\C)c1nnc(NC(=O)OCC)s1	0.797	11.1	0.05	3.9	nt	-15.7
CCOc1ccc2nc(NCCNC(=S)NCCCN(C)C)c(C#N)cc2c1	0.75	23.8	nt	55.5*	-1.73	1.7
COc1ccc(/C=C/C(=O)CC(O)(c2ccccc2)C(F)(F)F)cc1 (stereo not given)	0.0876	84.6*	-0.69	98.3*	nt	-2.8
Cc1nc(C)c(CC(=O)N/N=C/c2ccc(O)cc2)c(=O)[nH]1	0.0808	37.2	-0.06	23.0	0.569	-2.0
O=S(=O)(c1cc(Cl)sc1Cl)N1CCCC1	-0.823	nt	-0.03	nt	nt	nt
COC(=O)CNC(c1ccccc1)c1cc(Br)ccc1NC(=O)CNC(=O)OCc1ccccc1 (stereo not given)	-1.79	14.3	0.71	3.8	-0.96	30.5
O=C(C1CCCN(CCCc2ccccc2)C1)N1CCCCCC1 (stereo not given)	0.703	-15.6	0.17	71.0*	nt	-9.0
CC(C)c1[nH]nc2c1C(C1C=CCCC1)C(C#N)=C(N)O2 (stereo not given)	-1.31	nt	0.06	nt	nt	nt
COc1ccc(C2(O)CCN(CC(=O)Nc3nc(-c4ccccc4)cs3)CC2)cc1	-0.93	-58.3	-1.3	3.9	-0.777	35.3
CC(C)N1C(=O)/C(=C\c2nc3ccccc3c(=O)[nH]2)c2ccccc21	0.0533	14.8	-0.53	100.2*	-2.81	37.9
Cc1cc(C)cc(-n2c(C)cc(/C=C3\C(=N)N4N=C(CC(C)C)SC4=NC3=O)c2C)c1	0.929	nt	nt	2.9	nt	-2.4
Cc1ccc(-n2cc(CN3CCC(CO)(Cc4cccc(C(F)(F)F)c4)CC3)cn2)cc1	0.48	nt	-0.77	98.6*	-2.46	93.0*
COc1ccc(NC(=O)c2nc[nH]c2C(=O)NCC(=O)OC(C)(C)C)cc1	-0.0166	nt	0	nt	nt	nt
CCOC(=O)/C(=C\c1ccc(Cl)cc1)c1nc2sc(C)c(C)c2c(=O)[nH]1	0.891	20.0	0.44	100.3*	nt	49.9
CCCCN(CC)Cc1c(C)[nH]c2ccccc2c1=O	0.485	8.6	nt	-1.8	-0.116	0.7
O=C(N(c1ccccc1)c1ccccc1)N(c1ccccc1)c1ccccc1	-1.65	nt	0	nt	nt	nt
Cc1ccc2nc(-c3cccc(N)c3)[nH]c2c1	-0.538	80.0*	nt	6.7	nt	26.6
SMILES	Cl transport mod	INS promoter inh	Ins promoter up	Lmaj promast	ROMK primary	WT yeast gro inh
O=C(CSc1nnc(-c2ccco2)o1)NC1CCCCC1	-0.0271	0.0	0.74	-8.6	-0.264	2.6
Cc1ccc(CSc2nncn2-c2ccccn2)cc1	-1.17	37.9	nt	-3.6	nt	-6.1
CCOc1ccc(-c2noc(-c3ccncc3)n2)cc1OCC	-0.672	-30.6	1.28	93.3*	nt	-6.0
Cc1cccc(NC(=S)N2CCN(c3ccc(F)cc3)CC2)c1	-1.68	nt	-0.3	15.5	-0.00888	16.3
C/C(=N\N=C1/NC(=O)C(C)S1)c1ccc([N+](=O)[O-])cc1 (stereo not given)	0.345	-9.7	-0.13	-11.8	-0.352	-14.6
CCc1cccc2c1NC(=O)C21N2CCCC2C(C(=O)c2ccc3ccccc3c2)C12C(=O)Nc1ccccc12 (stereo not given)	1.11	0.0	-0.13	82.1*	nt	23.0
CC(C)NCCCOc1ccc(C(C)(C)c2ccccc2)cc1	0.381	41.9	nt	99.3*	0.28	nt
O=C(Nc1ccc2c(c1)OCO2)OCc1ccccc1	-0.759	100.0*	1.49	10.6	nt	11.5
S=C1NC(c2ccccc2)=NCN1c1ccc(Cl)cc1	3.48	-19.4	nt	-5.8	0.252	nt
COc1ccc(C(=O)O/N=C(\N)Cc2ccc(Cl)c(Cl)c2)cc1OC	-1.56	-27.3	-0.01	81.0*	-0.868	94.0*
COCCCn1c(SCc2ccccc2)nc2cc(OC)c(OC)cc2c1=N	-0.803	28.0	nt	64.2*	nt	-13.5
Cc1nc(SCC(=O)c2c[nH]c3ccccc23)n[nH]1	0.128	-25.0	-0.23	-2.7	-0.0549	-7.1
CCOc1ccc(-n2c(SCC(=O)NCc3ccco3)nnc2-c2c[nH]c3ccccc23)cc1	-1.43	nt	0.69	92.6*	nt	-11.9
CCCCCCN=CC1=C(O)C(C(=O)OC)C(C)(C)CC1=O (stereo not given)	nt	93.1*	-0.84	-3.1	0.831	6.3
CC(C)NC(=S)N1CCN(C/C=C/c2ccccc2)CC1	-1.99	nt	0	4.7	0.00362	-4.0
O=C(/C=C/c1ccc(Cl)c([N+](=O)[O-])c1)Nc1ccc(NC(=O)c2ccco2)cc1	-1.94	31.2	0.15	-0.5	nt	9.3
COc1ccc(-n2nc([N+](=O)[O-])c(=NCCC3=CCCCC3)n2O)cc1	-0.645	nt	-1.14	82.0*	nt	45.5
CCCCOc1ccc(Nc2cc(Cl)ccc2C(=O)O)cn1	13.1*	nt	-0.75	nt	3.1*	nt
CCn1nc(C(=O)OC(C(=O)c2c[nH]c3ccccc23)c2ccccc2)c2ccccc2c1=O (stereo not given)	-0.112	8.6	-0.76	100.4*	0.56	3.6
Cc1ccc2nc(N3CCN(Cc4nnnn4C4CCCC4)CC3)c(C#N)cc2c1	-0.0874	100.0*	nt	-2.5	nt	8.1
CCOc1ccccc1C=Nc1ccccc1C(=O)Nc1ccccc1	-0.109	53.9	0.09	29.2	-0.00501	7.4
COc1cc(OC)c(C(=O)CCC(=O)O)cc1OC	0.0489	-21.1	-0.04	71.1*	1.19	-3.5
CCc1cccc(CC)c1NC(=S)NC(C)c1ccccc1 (stereo not given)	-1.25	40.0	nt	39.7	-0.477	60.1*
O=c1c2c(n3cnnc3n1-c1ccccc1)-c1ccccc1CC21CCCC1	-0.662	-35.1	-0.21	65.8*	-0.417	1.0
CCOC(=O)C1(Cc2cccc(F)c2)CCN(Cc2cnn(CC)c2)CC1	nt	nt	-0.02	37.2	nt	4.5
O=C(OCC(=O)C12CC3CC(CC(C3)C1)C2)c1cccnc1Cl	0.502	-67.9	0.16	60.3*	0.0896	14.9
Cc1ccccc1NC(=O)CC1SCCNC1=O (stereo not given)	-0.0322	-55.7	0.83	-2.5	nt	-14.5
O=C(Nc1nc(COc2ccccc2)cs1)C12CC3CC(CC(C3)C1)C2	-0.586	-15.6	-0.74	99.5*	-0.00257	59.5*
CC(C)CC(=O)NC(=S)Nc1ccccc1F	-0.64	31.0	0.39	-0.9	-0.584	17.4
COc1cc(NC(=O)CN2CCCCC2C)c(C)cc1[N+](=O)[O-] (stereo not given)	-0.587	-35.1	-0.39	69.3*	-0.767	-4.5

Screens: PubChem BioAssay, several laboratories
